MsrA act: activators of bovine methionine sulfoxide reductase A. purified bovine MsrA, absorbance read-out. activation, % at 10.6 µM. 0.3% of 360,000 active. AID 602163; in the data active = activation above about 7.5%;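 note: 0% = vehicle and 100% = reference activator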
HTR5A inv ctr: inverse agonist of human HTR5A in OPRM1-OPRD1 counter-screen. P47898. HTR5A cell line, luminescence, inverse agonism. 0.083% of 340,000 active. inhibition, % at 9.3 µM; in the data active = inhibition mostly above about 23%, no sharp cut-off; inactive = mostly below about 18%;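 note: 0% = cells with DMSO and 100% = no-cell wells with DMSO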
Target sequence (P47898 whole entry, looked up): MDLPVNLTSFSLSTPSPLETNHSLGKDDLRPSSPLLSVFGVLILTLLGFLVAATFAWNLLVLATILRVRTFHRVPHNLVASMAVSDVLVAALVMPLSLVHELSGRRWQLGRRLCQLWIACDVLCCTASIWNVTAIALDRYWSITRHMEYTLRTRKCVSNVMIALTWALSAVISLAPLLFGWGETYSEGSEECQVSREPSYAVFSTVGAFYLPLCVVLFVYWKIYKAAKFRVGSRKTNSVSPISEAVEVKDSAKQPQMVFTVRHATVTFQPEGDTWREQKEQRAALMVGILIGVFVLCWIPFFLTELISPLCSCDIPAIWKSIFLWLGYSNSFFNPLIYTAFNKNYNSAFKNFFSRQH
OPRM1-OPRD1 ag: agonists of human mu-delta opioid receptor heterodimerization. P35372+P41143. cells, OPRM1-OPRD1 heterodimerization, luminescence. activation, % at 9.3 µM. 0.3% of 340,000 active. AID 504326; in the data active = activation above about 18%;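 note: 0% = vehicle-treated cells and 100% = reference agonist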
MsrA inh: inhibitors of bovine MsrA. AID 651718. purified bovine MsrA, absorbance read-out. inhibition, % at 15.5 µM. 0.75% of 360,000 active; in the data active = inhibition above about 4.5%;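 note: 0% = vehicle wells with enzyme and 100% = reference inhibitor wells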
OPRM1-OPRD1 inv: inverse agonist of human OPRM1-OPRD1 heterodimerization; P35372+P41143; cell-based MOR-DOR heterodimer luminescence, inverse agonism; inhibition, % at 9.3 µM; 0.21% of 340,000 active; AID 504357; in the data active = inhibition above about 22%, passing the limit was not always enough;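 note: 0% = cells with DMSO and 100% = wells without cells with DMSO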
HTR5A ag: counter-screen for OPRM1-OPRD1 agonists: human HTR5A agonism | HTR5A agonist assay, luminescence, cell-based | P47898 | 0.61% of 340,000 active | AID 504692 | activation, % at 9.3 µM; in the data active = activation mostly above about 9.5%, no sharp cut-off; inactive = mostly below about 7.6%;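 note: 0% = cells with vehicle only and 100% = reference agonist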
Active calls of the source: *; i = inactive; · = not tested or not shown; + = active, no number. Most compounds without a hit are left out; they make up all but 1.9% or so of the library.

SMILES | MsrA act | HTR5A inv ctr | OPRM1-OPRD1 ag | MsrA inh | OPRM1-OPRD1 inv | HTR5A ag
COc1ccc(/C=N/NC(=O)CCn2c3ccccc3c3ccccc32)cc1O | -1.9 | 8.9 | 0.3 | -0.1 | -2.0 | 7.7
C[C@H](CO)N1C[C@H](C)[C@H](CN(C)C(=O)Nc2ccc3c(c2)OCO3)OCc2cnnn2CCCC1=O | · | · | · | 0.3 | · | ·
CN1C2CCC1/C(=C\c1ccc(F)cc1)C(=O)/C2=C/c1ccc(F)cc1 | -6.0 | -5.7 | 3.1 | 0.3 | -16.6 | 2.3
CC(=O)C1=C(O)C(=O)N(Cc2cccnc2)C1c1ccc(Cl)cc1Cl (stereo not given) | -14.2 | -38.5 | 0.1 | 2.4 | -0.8 | 11.7*
O=c1cc(-c2ccco2)oc2ccccc12 | 2.6 | -10.1 | -2.9 | 4.2 | 15.0 | 2.8
COC(=O)[C@]12C[C@H](CC(=O)NCc3cccc(C(F)(F)F)c3)C(=O)N(Cc3ccccc3)C1=C[C@H](C(C)C)O[C@@H]2C1CC1 | · | · | · | 0.3 | · | ·
Cc1cc(C(=O)OCC(=O)NCc2ccco2)c(C)n1-c1ccc(F)cc1 | 8.5* | -22.6 | -1.9 | -0.9 | 10.8 | -1.4
N#CCOC(=O)/C=C/c1ccc2c(c1)OCO2 | -6.0 | -33.5 | -1.7 | 7.0* | 9.1 | 7.1
c1ccc2c(c1)CC/C2=N/Nc1nc2ccccc2[nH]1 | 5.6 | -32.5 | 6.5 | 1.7 | -30.6 | 11.7*
CCN1/C(=C(\O)c2ccccc2)C(=O)c2ccccc2S1(=O)=O | -3.1 | -15.6 | 1.6 | 4.8* | -9.2 | 3.7
Clc1cccc(-c2ccc(/C=N/n3cnnc3)o2)c1 | -12.0 | 22.8 | 0.8 | 4.6* | -4.2 | 3.3
O=C(Cc1ccccc1F)Nc1ccc2c(c1)CCC2 | -2.0 | -25.5 | 0.3 | -0.2 | -2.6 | 9.6*
Cc1cccc(C(=O)NC(=S)Nc2ccc(Cc3ccncc3)cc2)c1 | -14.2 | -31.6 | -1.3 | 0.6 | 7.6 | 12.3*
CC1=C(c2ccccc2)C(O)(c2ccccc2)C(C)C1=O (stereo not given) | -4.5 | 4.6 | -0.9 | 0.8 | 4.7 | -1.1
CCCCC#Cc1ccccc1COC[B-](F)(F)F | · | · | · | 0.8 | · | ·
O=S1(=O)C=C(Sc2ccc(Cl)cc2)c2ccccc2C1Cc1ccc(F)cc1 (stereo not given) | · | · | · | 0.6 | · | ·
Cc1ccc(C2c3c(n[nH]c3C)C(=O)N2c2ccccc2)cc1 (stereo not given) | · | · | · | 0.2 | · | ·
COc1ccccc1-n1c(SCC(=O)NCC2CCCO2)nc2c([nH]c3ccccc32)c1=O (stereo not given) | -5.3 | 37.8* | -8.1 | 0.5 | 44.7* | -11.6
COc1ccccc1CC(=O)N1CCN(S(=O)(=O)c2ccccc2)CC1 | -4.5 | 21.0 | -1.1 | -0.2 | 5.5 | 12.6*
O=C(COC(=O)c1cc(-c2ccc(Cl)s2)nc2ccccc12)NCc1ccco1 | -3.2 | -3.1 | -2.2 | 4.6* | 11.0 | 1.4
CC(C)C(=O)Nc1ccc(-c2nc3ncccc3o2)cc1 | 1.0 | 10.6 | -3.8 | 4.6* | 18.4 | -3.1
O=C(COc1cccc(Br)c1)Nc1ccc(Cl)c(S(=O)(=O)N2CCOCC2)c1 | -2.1 | -36.2 | 1.4 | -0.7 | -6.9 | 9.3*
CC(Oc1ccccc1)C(=O)Nc1ccc(C(N)=O)cc1 (stereo not given) | -3.3 | 1.4 | -2.4 | -1.1 | 13.2 | -2.0
Cc1ccc(Nc2cc(C)nn2-c2nc(C)cc(=O)[nH]2)cc1 | -3.0 | -2.8 | -9.3 | · | 54.7* | -7.2
Cc1ccccc1C(=O)O/N=C(\N)c1ccc([N+](=O)[O-])cc1 | -0.8 | -31.7 | 7.9 | 0.0 | -38.2 | 9.3*
SMILES | MsrA act | HTR5A inv ctr | OPRM1-OPRD1 ag | MsrA inh | OPRM1-OPRD1 inv | HTR5A ag
CCCCCCCCCCCCN1CCSCCS1(=O)=O | · | · | · | 1.3 | · | ·
CCOC(=O)c1ccc2c(c1)n(CC)c(C)[n+]2CC | 0.5 | 8.1 | 0.9 | -0.6 | -4.9 | 0.3
CN(C)c1ccc(CN(C(=O)COc2ccc(F)cc2)C2CCS(=O)(=O)C2)cc1 (stereo not given) | 8.2* | -27.6 | 1.6 | · | -9.0 | 1.1
CC(C)CC(=O)Nc1cc2nn(-c3ccccc3)nc2cc1Cl | -2.9 | 10.4 | -0.4 | 0.0 | 1.8 | 9.1*
O=C(COC(=O)c1cccnc1Cl)Nc1cccc(S(=O)(=O)N2CCOCC2)c1 | -3.1 | -42.1 | -2.5 | -0.6 | 13.2 | 11.8*
CC(C)c1[nH]nc2c1C(c1ccccc1)NC2=O (stereo not given) | · | · | · | -0.5 | · | ·
COc1ccc(C(CC(=O)N2CCCC2)c2c(OC)cc(OC)c3c(-c4ccccc4)cc(=O)oc23)cc1 (stereo not given) | 9.0* | 7.0 | -1.9 | 0.0 | 10.8 | -3.1
C#CCN(C[C@H]1[C@H](OC(=O)Nc2c(C)noc2C)[C@H](OC(=O)Nc2c(C)noc2C)CN(C(=O)OC(C)C)N1C(=O)OC(C)C)S(=O)(=O)c1ccc(C)cc1 | · | · | · | -1.2 | · | ·
Cc1nn(Cc2ccccc2)c(C)c1/C=N/NC(=O)CNc1cccc(C(F)(F)F)c1 | -7.2 | -0.7 | 4.4 | 0.4 | -22.2 | 0.3
N/C(CC(=O)Nc1ccc(F)c(Cl)c1)=N\OC(=O)c1cccs1 | -2.2 | -3.4 | 12.8 | 0.0 | -64.5 | 12.9*
COc1ccc(-c2nn(Cc3ccccc3)cc2C(=O)N2CCN(c3ncccn3)CC2)cc1OC | -8.5 | -30.3 | -1.1 | 0.9 | 4.6 | 12.3*
COc1ccc(/C=N/NC(=O)CN(C2=NS(=O)(=O)c3ccccc32)c2ccccc2)cc1 | -0.3 | 5.2 | -1.1 | 1.8 | 6.2 | -1.5
C[C@@H]1ON(C)[C@H]2C[C@H]3c4[nH]c5c(-c6ccc7c(c6)OCO7)cccc5c4CCN3C(=O)[C@@H]12 | · | · | · | -0.2 | · | ·
CCOC(=O)CSc1nc2sc3c(c2c(=O)n1-c1ccc(C)cc1)CCN(C)C3 | -8.5 | 7.7 | -2.2 | 4.6* | 10.7 | -2.1
COC(=O)c1c(NC(=O)C2COc3ccccc3O2)sc2c1CCN(C(C)=O)C2 (stereo not given) | -0.9 | -2.1 | -0.4 | 1.3 | 2.1 | 0.6
C/C(=N\NC(=O)c1ccc(O)cc1)c1cc2ccccc2o1 | -4.4 | 1.3 | 2.1 | 4.6* | -10.3 | -0.5
Cc1ccc(/C=N/NC(=O)c2c(C)nc3ccc(Cl)cn23)cc1 | · | · | · | 0.9 | · | ·
Cn1c(=O)c2cc(NC(=O)CCc3ccc(O)cc3)ccc2n1Cc1cccc(C(F)(F)F)c1 | -3.7 | · | · | -0.4 | · | ·
Cc1ccc(-c2ccc(/C=N/n3cnnc3)o2)cc1 | -2.1 | 0.0 | -2.5 | 4.1 | 13.2 | -6.7
CC1CCCCC1NC(=S)Nc1cccc(S(=O)(=O)N(C)C)c1 (stereo not given) | -3.1 | 18.7 | 1.3 | -0.4 | -7.0 | 10.9*
COc1ccccc1N/C=C(\C#N)c1nc2ccccc2[nH]1 | -3.7 | -35.8 | 3.7 | 2.1 | -26.6 | 12.6*
O=S1(=O)N[C@@H](Cc2ccccc2)COc2cc(N3CCOCC3)ccc21 | · | · | · | 0.2 | · | ·
Cc1ccc(S(=O)(=O)Nc2cccc3ncccc23)cc1 | -2.4 | 1.9 | 1.5 | 0.8 | -8.1 | -0.7
COc1ccccc1N=Nc1c(C)n[nH]c1C | -2.5 | -5.5 | -0.9 | 4.6* | 4.3 | 1.4
O=C(CSc1nn(-c2ccccc2)c(=S)s1)Nn1cnnc1 | -14.4 | -27.1 | 0.1 | 2.0 | -0.4 | 3.5
COc1ccc(Cl)cc1NC(=O)c1cccc(S(=O)(=O)Nc2c(C)n(C)n(-c3ccccc3)c2=O)c1 | · | · | · | -0.8 | · | ·
Cc1ccc(CNCC(=O)Nc2ccc(C)cc2Br)cc1 | -1.2 | 12.5 | 2.0 | 1.7 | -9.7 | 11.8*
O=C(Nc1ccc(Cl)cc1)OC[C@@H]1CSCCS(=O)(=O)N1 | · | · | · | 1.3 | · | ·
